Assay results as given in the supplement of paper PMC8699584.
Where a name gives a salt, the structure may show the parent alone. ± gives the standard deviation of the averaged measurements.

Key:
[1] = tested on: Molm13; experiment: cell viability relative to DMSO control (bortezomib = 0%); higher = less growth inhibition; conditions: 10 nM; 72 h
Outline: (§1)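 Each plate's values were converted to percentages by linear regression, taking DMSO-treated cells as 100% and positive-control-treated cells as 0%. These plates were 384-well plates of 679 approved and investigational compounds at a single 10 nM dose, onto which acute myeloid leukemia cells were dispensed at 1000 cells per well in 50 µL for 72 h, in duplicate. Cell viability came from CellTiter-Glo luminescence on an EnVision reader.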

[2] = tested on: Mv4-11; experiment: as above; conditions: 10 nM; 72 h
Outline: as §1

Row | SMILES | cell viability [1] | cell viability [2]
1 | COc1ccc(-n2c(SCC#N)nc3sc4c(c3c2=O)CCCC4)cc1 [Necrostatin-5] | 102 ± 3.9% | 103 ± 3%
2 | Fc1ccc(-c2nc3n(c2-c2ccncc2)CCS3)cc1 | 102.8 ± 0.71% | 98.2 ± 4.3%
3 | O=C(Nc1cc(Cl)cc2c1[nH]c1cnccc12)c1cccnc1 | 110 ± 1.9% | 110.7 ± 0.66%
4 | CC(C)(C)Cn1c(N)nc2ccc(-c3[nH]c(C(C)(C)C)nc3-c3ccc(F)cc3)nc21 | 100 ± 12% | 84.9 ± 21%
5 | CNC(=O)c1ccccc1Oc1nc(Nc2cc(OC)c(OC)c(OC)c2)ncc1Br | 98.7 ± 26% | 107 ± 11%
6 | CNC(=O)c1c(C)oc2cc(Oc3ncnc4cc(OC)c(OC)cc34)ccc12 [Fruquintinib] | 103 ± 25% | 106 ± 2.8%
7 | CN1CCN(Cc2ccc(-c3cnc4[nH]cc(-c5ccc6[nH]ccc6c5)c4c3)cc2)CC1 | 109 ± 33% | 121 ± 31%
8 | COc1cc2c(cc1OC)-c1[nH]nc(Nc3cccc(F)c3)c1C2 | 120 ± 23% | 116 ± 26%
9 | COc1ccc(CCNCc2ccc(OCc3ccc(Cl)nc3)c(OC)c2)cc1OC [SBE 13 hydrochloride] | 99.3 ± 18% | 107 ± 3%
10 | O=S(=O)(c1cccc2cnccc12)N1CCCNCC1 [HA-1077 (hydrochloride)] | 105 ± 14% | 112 ± 3.5%
11 | CC(C)(C)NS(=O)(=O)c1cncc(-c2cc(F)c3nc(N)nn3c2)c1 | 95.9 ± 22% | 105 ± 1.1%
12 | CN1CCN(c2ccc(Nc3cc(-c4cccc(-n5ccc6cc(C7CC7)cc(F)c6c5=O)c4CO)cn(C)c3=O)nc2)CC1 | 99.6 ± 8.6% | 107 ± 8.8%
13 | COc1ccc(-c2oc3c(CC=C(C)C)c(O)cc(O)c3c(=O)c2O)cc1 [Icaritin] | 117 ± 8.4% | 118 ± 1.5%
14 | CN(c1ccccc1CNc1nc(Nc2ccc3c(c2)CC(=O)N3)ncc1C(F)(F)F)S(C)(=O)=O | 112 ± 25% | 96.4 ± 15%
15 | Nc1cc(C(F)(F)F)c(-c2nc(N3CCOCC3)nc(N3CCOCC3)n2)cn1 | 94.3 ± 30% | 109 ± 5.2%
16 | Oc1cc(O)cc(/C=C/c2ccc(O)c(O)c2)c1 [Piceatannol] | 101 ± 6.1% | 108 ± 11%
17 | CC(C)Oc1ccc(C(=O)N[C@H](CNC(=O)CN(C)C)Cc2ccc(-c3cn4cccc([C@H](C)O)c4n3)cc2)cc1Cl | 110 ± 19% | 121 ± 9.3%
18 | Nc1nc(O)c2ncn(CCC(CO)CO)c2n1 [Penciclovir] | 111 ± 8% | 104 ± 2.1%
19 | Cc1cc(N2CCOCC2)ccc1Nc1nc(NC2CCCCC2)c2[nH]cnc2n1 | 119 ± 3.6% | 108 ± 15%
20 | Cc1cnc(Nc2ccc(OCCN3CCCC3)cc2)nc1Nc1cccc(S(=O)(=O)NC(C)(C)C)c1 | 86.3 ± 1.3% | 92.97 ± 0.82%
21 | C=C1C[C@@]2(O)O[C@@]3(C[C@H]2C(C)C)[C@@H](C)CC[C@@H]13 [Curcumol] | 99 ± 9.7% | 97.2 ± 4.6%
22 | NC(=O)c1ccc(-c2nc(-c3ccccn3)c(-c3ccc4c(c3)OCO4)[nH]2)cc1 | 105 ± 16% | 107 ± 20%
23 | O=C(NCCCNc1nc(Nc2cccc(CN3CCOCC3)c2)ncc1C1CC1)C1CCC1 | 86.2 ± 18% | 106 ± 28%
24 | CCCS(=O)(=O)Nc1ccc(F)c(C(=O)c2c[nH]c3ncc(-c4ccc(Cl)cc4)cc23)c1F [Vemurafenib (PLX4032, RG7204)] | 101 ± 7% | 105 ± 1.1%

Row | SMILES | cell viability [1] | cell viability [2]
25 | CN(c1ncccc1CNc1nc(Nc2ccc3c(c2)CC(=O)N3)ncc1C(F)(F)F)S(C)(=O)=O | 98 ± 2.3% | 105 ± 8.8%
26 | O=C(Nc1ccc2[nH]nc(-c3ccncc3)c2c1)[C@@H]1CCN(CC(=O)N2CCN(c3ccc(-c4ncccn4)cc3)CC2)C1 | 92 ± 12% | 95.8 ± 19%
27 | CCOC(=O)c1cnc2ccc(-c3cncc(NS(=O)(=O)c4ccccc4)c3)cn12 | 99.7 ± 8.9% | 103 ± 14%
28 | O=c1[nH]c(C2CCCN2)nc2c1oc1ccc(Cl)cc12 (stereo unspecified) | 96.9 ± 13% | 107 ± 3.5%
29 | CC(=O)/C(C)=N/O [2,3-Butanedione 2-Monoxime] | 79.4 ± 21% | 119 ± 7.6%
30 | NC(=O)c1ccc(NC(=O)NCc2cccc(C(=O)Nc3ccc4c(c3)CNCC4)c2)cc1 | 117 ± 25% | 119 ± 19%
31 | CCN(CC)CCNC(=O)c1c(C)[nH]c(/C=C2\C(=O)Nc3ccc(F)cc32)c1C [Sunitinib Malate] | 83.1 ± 1.1% | 97.8 ± 4.2%
32 | CCCCCCCCCC(=O)CC(O)S(=O)(=O)O (stereo unspecified) [Sodium houttuyfonate] | 108 ± 1.5% | 106 ± 1.1%
33 | CC(C)(C)c1cc(NC(=O)Nc2ccc(-c3cn4c(n3)sc3cc(OCCN5CCOCC5)ccc34)cc2)no1 [Quizartinib (AC220)] | 9.37 ± 9.1% | 3.71 ± 2.9%
34 | COc1cc(Nc2ncc(F)c(Nc3ccc4c(n3)N(COP(=O)(O)O)C(=O)C(C)(C)O4)n2)cc(OC)c1OC [Fostamatinib (R788)] | 99.7 ± 0.34% | 104 ± 1.8%
35 | C=CCn1c(=O)c2cnc(Nc3ccc(N4CCN(C)CC4)cc3)nc2n1-c1cccc(C(C)(C)O)n1 | 93.6 ± 20% | 95.2 ± 2.1%
36 | CCCCOc1c(C(=O)c2c(F)cc(C)cc2F)c[nH]c2nncc1-2 | 112 ± 1.9% | 107 ± 7%
37 | CCCCC/C=C\C/C=C\C/C=C\C/C=C\CCCC(=O)NC[C@]1(C)CCC[C@]2(C)c3ccc(C(C)C)cc3CC[C@@H]12 [Arachidonic Acid Leelamide] | 105 ± 17% | 112 ± 1.2%
38 | Nc1nc(N)c2nc(-c3cccc(O)c3)c(-c3cccc(O)c3)nc2n1 | 96.7 ± 5% | 120 ± 11%
39 | CNC(=O)CN1CCC(Oc2cc3c(Nc4cccc(Cl)c4F)ncnc3cc2OC)CC1 [AZD8931 (Sapitinib)] | 104 ± 6.3% | 116 ± 4.9%
40 | COc1cc2ncnc(Nc3ccc(F)c(Cl)c3)c2cc1OCCCN1CCOCC1 [Gefitinib (ZD1839)] | 110 ± 23% | 116 ± 1.7%
41 | CNCCNS(=O)(=O)c1cccc2cnccc12 [H-8 (hydrochloride)] | 106 ± 12% | 108 ± 7.2%
42 | Cn1cnc2nc(NCCO)nc(NCc3ccccc3)c21 [Iso-Olomoucine] | 119 ± 15% | 113 ± 9.7%
43 | NC(=O)Nc1cc(-c2ccc(CN3CCOCC3)cc2)sc1C(N)=O | 108 ± 30% | 113 ± 6.3%
44 | O=C(Nc1nc2ccc(NC(=O)C34CC5CC(CC(C5)C3)C4)cc2s1)c1ccccc1 | 117 ± 12% | 101 ± 8.4%
45 | FC(F)(F)c1ccc(CNc2ccc(Cc3c[nH]c4ncccc34)cn2)cc1 | 76.9 ± 16% | 110 ± 3.2%
46 | C#Cc1cccc(Nc2ncnc3cc(OCCOC)c(OCCOC)cc23)c1 [Erlotinib] | 102 ± 6.9% | 102 ± 10%
47 | NC(=O)c1ncn([C@@H]2O[C@H](CO)[C@@H](O)[C@H]2O)n1 [Ribavirin] | 98.7 ± 13% | 106 ± 5.6%
48 | CC1(C)C=Cc2c(ccc3c2OC[C@@H](c2ccc(O)cc2O)C3)O1 [Glabridin] | 100 ± 12% | 99 ± 1.6%
